For seven compounds, outcome and Potency results are on record in PubChem BioAssay (Tox21).

The nature of assay [1]: qHTS assay to test for compound auto fluorescence at 535 nm (green) in HEK293 cells (AID 720680).
Assay [2] is described as follows: qHTS assay to test for compound auto fluorescence at 460 nm (blue) in HEK293 cell free culture (AID 720681). Summed up:
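Test compounds were pinned into cell-free culture medium (DMEM with 10% FBS) and fluorescence was read directly at Ex/Em 405/460 nm. Signals were expressed as fluorescence equivalents of triamterene, with DMSO vehicle as control.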

Assay [3] in a line: qHTS assay to test for compound auto fluorescence at 535 nm (green) in HEK293 cell free culture (AID 720682). In short, it runs like this: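 No cells present: wells hold DMEM supplemented with 10% FBS, into which compound or vehicle is pinned. Green emission is then recorded (485 nm excitation, 535 nm emission) and scaled to fluorescein.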
Assay [4] is described as follows: qHTS assay to test for compound auto fluorescence at 590 nm (red) in HepG2 cell free culture (AID 720684). Summed up: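 Readout: intrinsic compound fluorescence at 590 nm emission after 540 nm excitation, scaled to Rose Bengal sodium. Matrix was cell-free MEM with 10% FBS; DMSO vehicle wells served as control.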
Assay [5] is described as follows: qHTS assay to test for compound auto fluorescence at 460 nm (blue) in HepG2 cell free culture (AID 720685). In short, it runs like this: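 Cell-free plates of MEM plus 10% FBS received 23 nL compound or DMSO vehicle; blue-channel (405/460 nm) intensity scored against triamterene as reference fluorophore.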
A short description of assay [6]: qHTS assay to test for compound auto fluorescence at 535 nm (green) in HepG2 cell free culture (AID 720686).
The nature of assay [7]: qHTS assay to test for compound auto fluorescence at 460 nm (blue) in HepG2 cells (AID 720687). Summed up: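 Cells (2,000/well in MEM with 10% FBS) attached overnight at 37 C, then were exposed to compound or DMSO for 1 hr at 37 C, 5% CO2. Fluorescence read at Ex/Em 405/460 nm, expressed as triamterene-equivalent signal.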
Assay [8] concerns the target Glucocorticoid receptor (Homo sapiens) (UniProt P04150). The experiment in a line: qHTS assay to identify small molecule agonists of the glucocorticoid receptor (GR) signaling pathway (AID 720691; active = well fitted activation curve with a large enough effect in the signal ratio in the repeat runs, not every such curve was filed as active; the % refers to the signal ratio). Conditions: GR-bla HeLa, beta-lactamase reporter ratio, 18 h; activation: at 62.4 µM (top of the series). In short, it runs like this: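 HeLa GR-bla reporter line; cells pre-incubated 4 h, compound in DMSO 18 h at 37 C; LiveBLAzer B/G FRET substrate 2 h RT; fluorescence intensity read-out.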

Assay [9] has the same target. Put plainly: qHTS assay to identify small molecule antagonists of the glucocorticoid receptor (GR) signaling pathway (AID 720692; active = well fitted inhibition curve with a large enough effect in the signal ratio in the repeat runs, not every such curve was filed as active; the % refers to the signal ratio). In short, it runs like this: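 Read-out: beta-lactamase FRET substrate fluorescence, 2 h at room temperature, in HeLa cells stably carrying a GRE-driven bla reporter. Compounds were co-incubated with 5 nM dexamethasone agonist (final) for 18 h at 37 C.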

Assay [10] is described as follows: qHTS assay to identify small molecule antagonists of the glucocorticoid receptor (GR) signaling pathway - cell viability counter screen (AID 720693). Also: nearly all actives have a fitted effect of over 55% in size. Also: potency is read from the fitted curve at half-maximal effect.
The nature of assay [11]: qHTS assay for identifying genotoxic compounds that show differential cytotoxicity against isogenic chicken DT40 cell lines with known DNA damage response pathways - wild type cell line (AID 743012). Also: nearly all actives have a fitted effect of over 60% in size. Also: potency is read from the fitted curve at half-maximal effect. Summed up: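 CellTiter-Glo luminescence readout of viability in wild type DT40 cells after 40 h compound exposure at 37 C/5% CO2; 300 cells/well; reagent incubated 30 min at room temperature before reading.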

Assay [12] in a line: qHTS assay for identifying genotoxic compounds that show differential cytotoxicity against isogenic chicken DT40 cell lines with known DNA damage response pathways - Rev3 mutant cell line (AID 743014). Also: nearly all actives have a fitted effect of over 55% in size. Also: potency is read from the fitted curve at half-maximal effect.
A short description of assay [13]: qHTS assay for identifying genotoxic compounds that show differential cytotoxicity against isogenic chicken DT40 cell lines with known DNA damage response pathways - Rad54/Ku70 mutant cell line (AID 743015). Also: nearly all actives have a fitted effect of over 60% in size. Also: potency is read from the fitted curve at half-maximal effect.
Assay [14] in a line: qHTS assay to identify small molecule antagonists of the androgen receptor (AR) signaling pathway - cell viability counter screen (AID 743033; also: nearly all actives have a fitted effect of over 45% in size; also: potency is read from the fitted curve at half-maximal effect).
The nature of assay [15]: qHTS assay to identify small molecule antagonists of the androgen receptor (AR) signaling pathway using the MDA cell line - cell viability counter screen (AID 743041; also: nearly all actives have a fitted effect of over 45% in size; also: potency is read from the fitted curve at half-maximal effect). In short, it runs like this:
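qHTS viability read-out; MDA-kb2 AR-luc; R1881-stimulated; 16 h exposure at 37C, 0% CO2; CellTiter-Fluor, 30 min; fluorescence intensity.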

Assay [16] can be described thus: qHTS assay to test for compound auto fluorescence at 590 nm (red) in HEK293 cell free culture (AID 720683). In short, it runs like this:
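Tox21 10K library compounds were pinned into cell-free DMEM with 10% FBS and fluorescence was read at excitation 540 nm. Activity is expressed as Rose Bengal sodium equivalency.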

Assay [17] concerns the target Androgen receptor (Homo sapiens) (UniProt P10275). The experiment in a line: qHTS assay to identify small molecule antagonists of the androgen receptor (AR) signaling pathway (AID 743035; active = well fitted inhibition curve with a large enough effect in the signal ratio in the repeat runs, not every such curve was filed as active; the % refers to the signal ratio; also: potency is read from the fitted curve at half-maximal effect). In short, it runs like this: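 AR-bla HEK293 reporter cells; 4 h settle at 37C/5% CO2; compound + R1881 agonist, 16 h at 37C; LiveBLAzer B/G FRET substrate 2 h RT; fluorescence intensity read. qHTS format.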

The target is the same in assay [18]. The experiment in a line: qHTS assay to identify small molecule agonists of the androgen receptor (AR) signaling pathway (AID 743036; active = well fitted activation curve with a large enough effect in the signal ratio in the repeat runs, with a control signal flat, not every such curve was filed as active; the % refers to the signal ratio). Summed up:
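Quantitative HTS of the Tox21 10K library in HEK293 cells bearing a stably integrated UAS-controlled beta-lactamase reporter. Compound exposure lasted 16 h at 37C. Reporter activity was detected by FRET substrate fluorescence after 2 h at room temperature.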

Assay [19] shares this target. Put plainly: qHTS assay to identify small molecule agonists of the androgen receptor (AR) signaling pathway using the MDA cell line (AID 743040; also: nearly all actives have a fitted effect of over 20% in size; also: potency is read from the fitted curve at half-maximal effect). In short, it runs like this: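 Agonist activity is measured as luciferase luminescence in human MDA-kb2 cells whose MMTV reporter responds to both AR and GR. Compounds in DMSO incubate 16 h at 37C, 0% CO2, and ONE-Glo is read after 30 min.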

Assay [20] has the same target. The experiment in a line: qHTS assay to identify small molecule antagonists of the androgen receptor (AR) signaling pathway using the MDA cell line (AID 743042; also: nearly all actives have a fitted effect of over 55% in size). Summed up: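 MDA-kb2 cells (human breast carcinoma, stably carrying an MMTV-luciferase reporter responsive to AR and GR) were plated at 3,000 cells/well and preincubated 5 hr at 37C, then given compound plus R1881 agonist for 16 h. ONE-Glo luminescence was read.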

Values joined by “and” are separate entries in the source; they are usually repeats but may differ in a detail not shown here. Identical values can stand only once. Inconclusive results are not listed. Active and inactive are the calls of the source. Unless noted, calls follow the shape of the dose curve; as a rule, active = well fitted curve in the direction sought with a large enough effect in the repeat runs; inconclusive = weak or mixed curves; inactive = no such curve, though single readings can be large; an effect the other way counts as inactive or inconclusive.

Sequence of Glucocorticoid receptor (Homo sapiens) (P04150 whole entry, looked up): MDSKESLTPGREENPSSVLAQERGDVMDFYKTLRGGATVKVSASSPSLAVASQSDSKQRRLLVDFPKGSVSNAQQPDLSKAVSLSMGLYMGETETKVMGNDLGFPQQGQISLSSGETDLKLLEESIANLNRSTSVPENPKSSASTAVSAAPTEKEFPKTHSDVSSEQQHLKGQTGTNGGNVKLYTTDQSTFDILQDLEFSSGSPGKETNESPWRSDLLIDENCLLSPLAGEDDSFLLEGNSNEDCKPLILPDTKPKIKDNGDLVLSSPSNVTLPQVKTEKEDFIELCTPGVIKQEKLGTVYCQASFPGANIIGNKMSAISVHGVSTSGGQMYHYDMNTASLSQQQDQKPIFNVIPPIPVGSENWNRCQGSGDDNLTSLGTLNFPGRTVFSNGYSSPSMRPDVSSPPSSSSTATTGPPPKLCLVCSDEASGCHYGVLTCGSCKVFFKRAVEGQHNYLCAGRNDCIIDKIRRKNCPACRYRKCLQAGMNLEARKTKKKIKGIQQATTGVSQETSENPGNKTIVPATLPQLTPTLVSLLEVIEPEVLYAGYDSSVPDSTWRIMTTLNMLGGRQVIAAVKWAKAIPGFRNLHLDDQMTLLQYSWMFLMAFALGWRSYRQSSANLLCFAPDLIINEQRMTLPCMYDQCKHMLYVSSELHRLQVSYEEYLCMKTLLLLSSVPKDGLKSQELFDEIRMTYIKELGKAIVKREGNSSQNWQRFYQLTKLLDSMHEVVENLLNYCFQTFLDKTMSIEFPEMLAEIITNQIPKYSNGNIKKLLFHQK
Sequence of Androgen receptor (Homo sapiens) (P10275 whole entry, looked up): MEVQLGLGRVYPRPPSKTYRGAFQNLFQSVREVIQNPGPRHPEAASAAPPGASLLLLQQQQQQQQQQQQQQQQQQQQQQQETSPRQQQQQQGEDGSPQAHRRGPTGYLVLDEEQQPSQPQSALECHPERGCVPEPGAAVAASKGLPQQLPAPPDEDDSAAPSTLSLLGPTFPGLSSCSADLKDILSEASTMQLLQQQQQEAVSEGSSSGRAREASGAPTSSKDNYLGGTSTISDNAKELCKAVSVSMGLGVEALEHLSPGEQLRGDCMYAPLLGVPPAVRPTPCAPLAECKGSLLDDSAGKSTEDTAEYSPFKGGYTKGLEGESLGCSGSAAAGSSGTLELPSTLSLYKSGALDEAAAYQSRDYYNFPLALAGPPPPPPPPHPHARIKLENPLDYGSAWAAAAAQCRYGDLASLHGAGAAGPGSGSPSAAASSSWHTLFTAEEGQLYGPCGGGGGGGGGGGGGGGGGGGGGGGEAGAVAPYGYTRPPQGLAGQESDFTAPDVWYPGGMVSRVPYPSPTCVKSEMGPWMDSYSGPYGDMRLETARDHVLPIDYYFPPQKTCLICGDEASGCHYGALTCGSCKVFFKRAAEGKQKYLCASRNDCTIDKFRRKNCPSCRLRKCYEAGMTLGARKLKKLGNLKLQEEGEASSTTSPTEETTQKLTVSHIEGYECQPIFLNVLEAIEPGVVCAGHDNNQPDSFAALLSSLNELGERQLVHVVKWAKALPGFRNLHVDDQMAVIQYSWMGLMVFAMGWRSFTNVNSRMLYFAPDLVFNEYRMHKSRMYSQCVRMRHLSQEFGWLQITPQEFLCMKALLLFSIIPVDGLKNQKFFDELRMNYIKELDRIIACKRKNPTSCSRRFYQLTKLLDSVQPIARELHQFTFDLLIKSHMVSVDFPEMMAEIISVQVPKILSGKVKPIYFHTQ

`CC(C)C[C@H](NC(=O)[C@@H](COC(C)(C)C)NC(=O)[C@H](Cc1ccc(O)cc1)NC(=O)[C@H](CO)NC(=O)[C@H](Cc1c[nH]c2ccccc12)NC(=O)[C@H](Cc1cnc[nH]1)NC(=O)[C@@H]1CCC(=O)N1)C(=O)N[C@@H](CCCN=C(N)N)C(=O)N1CCC[C@H]1C(=O)NNC(N)=O`: the compound was called inactive in assay [1], in assay [3] and in [4]. The Potency entry in [2], in assay [5], in [6], in assay [7], in assay [8] and in assay [9] was “inactive” throughout. The Potency entry in assay [10], in assay [11], in assay [12], in [13], in assay [14] and in [15] was “inactive” each time.
`S=C1NC=NC2N=CNC12` (stereo not given): the outcome in assay [1], in [3] and in [16] was inactive. Moreover, the Potency result in [2], in [5], in assay [6] and in assay [15] was “inactive” throughout. For the same compound, the Potency in assay [11] was 54.5 µM (active); in [12], 48.6 µM (active).
`O=C(O)C[C@H](O)C[C@H](O)/C=C/c1c(C2CC2)nc2ccccc2c1-c1ccc(F)cc1`: the call in assay [1], in assay [3] and in [4] was inactive. Moreover, the Potency entry in assay [2], in [5], in [6], in assay [7], in assay [10] and in assay [14] was “inactive” each time. The Potency entry in assay [18], in assay [19], in assay [15] and in assay [20] was “inactive” throughout. For the same compound, the Potency in [11] is 0.531 µM (active); in assay [12], 0.0944 µM (active); in assay [13], 1.68 µM (active); in assay [17] it was 1690 nM (active).
Take `NC[C@@H]1CC[C@@H](N)[C@@H](O[C@H]2[C@H](O)[C@@H](O[C@H]3O[C@H](CO)[C@@H](O)[C@H](N)[C@H]3O)[C@H](N)C[C@@H]2N)O1`: the result in [1], in assay [3] and in [4] was inactive. For the same compound, the Potency entry in assay [2], in assay [5], in assay [6], in assay [7], in assay [8] and in assay [9] was “inactive” throughout. In addition, the Potency entry in assay [10], in [11], in assay [12], in assay [13], in assay [17] and in assay [18] was “inactive” each time. For the same compound, the Potency result in [15] and in [20] was “inactive” in each case. In addition, the Potency in [19] is 29800 nM (active).
With `CCN1\C(=C/C=C/C=C/c2sc3ccccc3[n+]2CC)Sc2ccccc21`, the call in [1], in assay [3] and in assay [4] was inactive. The Potency result in [2], in assay [5], in assay [6] and in assay [7] was “inactive” in each case. The Potency in [10] was 23.9 µM (active) and 21.3 µM (active); in [11], 133 nM (active) and 298 nM (active); in assay [12], 237 nM (active) and 841 nM (active); in assay [13], 168 nM (active) and 335 nM (active); in [14], 2.68 µM (active) and 8.49 µM (active); in assay [15] it was 1.68 µM (active) and 5.96 µM (active).
For `O=P(O)(O)CP(=O)(O)O`, the result in assay [1], in [3] and in assay [4] was inactive. For the same compound, the Potency entry in assay [2], in [5], in [6], in assay [7], in assay [8] and in assay [10] was “inactive” throughout. The Potency entry in [13], in assay [14], in assay [17], in [18], in assay [19] and in assay [15] was “inactive” in each case. The Potency entry in [20] was “inactive”.
With `OCCCNc1ccccc1`, the call in assay [1], in assay [3] and in [4] was inactive. Moreover, the Potency entry in assay [2], in [5], in [6], in assay [7], in assay [8] and in assay [9] was “inactive” in each case. Also, the Potency entry in assay [10], in assay [14] and in assay [15] was “inactive” throughout.
